Experimental data as given in ChEMBL document CHEMBL4513216, “Probing the Open Global Health Chemical Diversity Library for Multistage-Active Starting Points for Next-Generation Antimalarials” (ACS Infect Dis, 2020).
The campaign covered roughly 69,000 compounds. About 8,600 (12%) showed an effect of 50% or more. For the sample, strong results were picked, then their nearest neighbours and some compounds at random.

tested on: Plasmodium berghei; assay: Screen against P. berghei liver stage (PbLuc), transformed with Luciferase, at 10uM; assay type: functional, HepG2; details: tested at 10 uM

| SMILES | INHIBITION |
| --- | --- |
| O=C(NCc1cccnc1-n1cncn1)c1ccncc1 | 51.2% |
| CC(CNC(=O)N1CCN(Cc2ccon2)CC1)N(C)C1CC1 (stereo unspecified) | 4.62% |
| COC(=O)COc1c(F)cc(Br)cc1C(C)=O | 8.24% |
| CNCc1cc(C)n(-c2ccccc2OC)c1C | 70.3% |
| Cc1[nH]ncc1CCCNC(=O)N1CCOC(C)C1 (stereo unspecified) | -1.95% |
| Cn1cc(CN2C[C@@H]3COC[C@]3(C(=O)NCCc3ccccc3)C2)cn1 | 32.2% |
| COc1ccc(C(=O)N2C[C@@H](O)[C@H](NCc3ncccc3C)C2)cc1 | 31.45% |
| O=C(O)c1cc(S(=O)(=O)Nc2cccc(F)c2F)cc2c1OCCO2 | 22.3% |
| CSCc1cccc(S(=O)(=O)NCCO)c1 | 0.266% |
| O=C(Cc1ccsc1)N1CCC(O)(CN2CCc3ccccc3C2)C1 (stereo unspecified) | 30.8% |
| Cc1cc(N2CCCN(C(=O)Cc3ccc(O)c(Cl)c3)CC2)ccn1 | 65.1% |
| COc1ccc(C(O)CNC(=O)NCCc2csc(C)n2)cc1 (stereo unspecified) | 44.1% |
| CCN(CC)C(=O)CCc1c(C)nc2cc(O)nn2c1C | 34.7% |
| O=C(Cc1ccccc1)N1CC[C@@H]2CNS(=O)(=O)[C@@H]2CC1 | 54.1% |
| Cc1csc(CN2CC[C@H]3C[C@@H](c4noc(C)n4)O[C@@H]3C2)n1 | 29% |
| CN1CCN(c2ccnc3c(F)cc(Br)cc23)CC1 | 62.8% |
| O=C(NC[C@H]1OC[C@@H](NC2CCC(F)(F)CC2)[C@@H]1O)c1ccccc1 | 59.3% |
| CC(NCc1ccccc1O)c1ccc(-n2ccnc2)cc1 (stereo unspecified) | 61.9% |
| COCCOCC(=O)N1C[C@@H]2CC[C@H](Oc3cccc(F)c3)[C@@H]2C1 | -71.9% |
| CCc1ccc(-c2ncc3c(n2)N(C)CCN(CCN(C)C)C3=O)cc1 | 79.7% |
| O=C(NCC(O)c1ccccc1C(F)(F)F)c1cccnc1 (stereo unspecified) | -2.97% |
| Cc1nc(CNC(C)c2ccc(S(=O)(=O)N(C)C)cc2)no1 (stereo unspecified) | 45.7% |
| CCN1CCC2(CC1)CC(NC(=O)NC)c1cc(C)ccc12 (stereo unspecified) | -25% |

| SMILES | INHIBITION |
| --- | --- |
| c1ccc(Oc2ccc(OC34CCCN(CC3)C4)cc2)cc1 (stereo unspecified) | 57.6% |
| O=C1NC2(CCN(C(=O)c3ccc(Cl)cc3)CC2)CC1c1ccccc1 (stereo unspecified) | 14% |
| CC(=O)N1Cc2ccnn2CC(C(=O)NCc2cccnc2)C1 (stereo unspecified) | 46.6% |
| c1nc(N2CCCCC2Cn2cncn2)c2sccc2n1 (stereo unspecified) | 6.65% |
| Cc1ccc(-c2noc([C@@H]3Cc4nc[nH]c4CN3)n2)cc1 | 36.2% |
| O=C(NCCc1cccs1)[C@]12COC[C@H]1CN(Cc1ccccn1)C2 | 24.9% |
| CC(C)(C)c1cc(NC(=O)C2CCCO2)n(-c2ccccn2)n1 (stereo unspecified) | 52.5% |
| CNc1cncc(C2CCCN2C(=O)Cn2c(=O)oc3ccccc32)n1 (stereo unspecified) | 23.4% |
| CCS(=O)(=O)N1C[C@@H](Oc2ccccn2)[C@H]2OCCC[C@H]21 | -14.4% |
| CCOc1nnc(CN2CCN(CCOC)CC2)s1 | 53.4% |
| N#Cc1ccc(C2CC(=O)Nc3c2cnn3C2CCCC2)cc1 (stereo unspecified) | -11.1% |
| CCc1nn(C)c(Cl)c1CN1C[C@@H](NC(=O)N(C)C)[C@H](C(C)C)C1 | 59.7% |
| CCCn1nc(C)c(CNS(=O)(=O)NCc2ccccc2)c1C | -8.66% |
| O=S(=O)(NCc1cn2ccccc2n1)N1CCOCC1 | -38.6% |
| CNS(=O)(=O)c1cccc(C(C)NCc2ccsc2)c1 (stereo unspecified) | 36.3% |
| CCCS(=O)(=O)N1CCC2(CN(c3ccccc3)C(=O)CN2C)C1 (stereo unspecified) | 41.2% |
| CC(NC(=O)Nc1cc(F)ccc1N1CCCCC1)c1nncn1C (stereo unspecified) | 25.7% |
| Cc1nnsc1CN1C[C@@H]2CC[C@H]1CN(Cc1ccccn1)C2 | -15.3% |
| O=C(CCc1nnc(-c2ccccc2)o1)N1CCCC1c1ccc[nH]1 (stereo unspecified) | -14.9% |
| COc1ccccc1N1CC(NC(=O)Cn2cc(C)nn2)CC1=O (stereo unspecified) | -71.7% |
| CC(=O)N1CCCC(c2ccc(Nc3nc(C)cc(C)n3)cn2)C1 (stereo unspecified) | 33.5% |
| CCc1nc(CN(C)C2CCN(Cc3cnc(C)cn3)C2)no1 (stereo unspecified) | 67.5% |
| O=C(CSc1nccc(-c2ccc3c(c2)OCO3)n1)N1CCOCC1 | -47.8% |

| SMILES | INHIBITION |
| --- | --- |
| Cn1cc(C2CCCN2C(=O)COCCc2ccccc2)cn1 (stereo unspecified) | -32% |
| CN(C)C1CCN(c2cc(-c3ccccc3)nc3ccnn23)C1 (stereo unspecified) | 74.9% |
| CCCc1nc(CNc2cc(CS(C)(=O)=O)ccc2Cl)no1 | 52.2% |
| Cc1cc(NC(=O)NC2CCCc3c2cnn3CCO)n(C)n1 (stereo unspecified) | -39.9% |
| N#Cc1cccc(N2CCCC3(CCC(=O)N(C4CCCC4)C3)C2)n1 (stereo unspecified) | 18.9% |
| Cn1cc(N2CCCC(SCc3ccco3)C2=O)cn1 (stereo unspecified) | 9.79% |
| CC(NC(=O)CSCC#N)c1ccc(F)cc1 (stereo unspecified) | -13.3% |
| Cc1ccc(CN2CCC3(CC2)C(=O)N(CC(C)C)CCN3C)o1 | 39.5% |
| CCCc1noc(C(C)N2CC(n3cccn3)C2)n1 (stereo unspecified) | 8.77% |
| COCC1c2nnn(CC3CC3)c2CCN1C(=O)c1ccnnc1 (stereo unspecified) | -16.2% |
| COc1ccc(OC)c(CNc2c(O)c(=O)c2=O)c1 | 47.4% |
| O=C(c1cnco1)N1CCC(Cc2cccc3ncccc23)CC1 | 44.9% |
| Cc1ccc(-c2noc(CN3CCn4c(nnc4C4CC4)C3)n2)cc1 | -32.345% |
| O=C(c1cc[nH]n1)N(Cc1cccc(O)c1)CC1CC1 | 5.64% |
| CC(O)CNCc1ccc(OCc2ccc3c(c2)OCCO3)cc1 (stereo unspecified) | 72.6% |
| CCc1nc(CSc2nnc(N)n2C2CC2)no1 | 42.1% |
| CC(C)N1CC[C@@H]2[C@H](COCC3CC3)CN(C)C(=O)[C@@H]2CC1 | 10.5% |
| c1cnc2[nH]nc(C3CCN(Cc4ccsc4)CC3)c2c1 | 22% |
| CCn1nc(C)c(NC(=O)CCn2ncc3cc(C)ccc32)c1C | 50.7% |
| CCn1cc(S(=O)(=O)NC(CO)Cc2c[nH]c3ccccc23)cn1 (stereo unspecified) | 19.3% |
| CC(=O)N(Cc1ncc(C)o1)C1CCN(CCc2cnn(C)c2)C1 (stereo unspecified) | -36.1% |
| N#Cc1cccnc1Nc1ccc(N2CCC(C(N)=O)CC2)cc1 | 45.2% |
| Cc1c[nH]nc1C1CCCN(C(=O)Cn2cccn2)C1 (stereo unspecified) | 2.71% |

| SMILES | INHIBITION |
| --- | --- |
| CC(=O)N1CCC(C(=O)NCc2ncc(-c3ccccc3)o2)CC1 | 83.2% |
| Cc1nnc2n1CCN(C(=O)c1cc(C)n(-c3ccccc3)c1C)C2 | 44.3% |
| Cc1cc(CS(=O)(=O)C(C)c2ccc(F)cc2)on1 (stereo unspecified) | -41% |
| CC(C)n1nc(CN2CCCC2=O)c2c1CN(C(=O)c1ccco1)C2 | 39.5% |
| COCc1nc(CN2CC(Cc3ccccc3)CC2=O)no1 (stereo unspecified) | -37.2% |
| COc1ccc(CN2CC[C@H](O)[C@@H]2Cc2cnn(C)c2)cc1 | 47.4% |
| O=C(c1ccncc1)N1CCCn2c(CN3CCCCC3)nnc2C1 | 31.8% |
| Cc1noc([C@H]2C[C@H]3CN(C(=O)C4CCOCC4)CC[C@@H]3O2)n1 | 59% |
| COc1ccc(NCCC(=O)NCc2cccnc2N(C)C)cc1 | -14.9% |
| Cc1csc(N2CCCN(C(=O)Cc3ccc(C)s3)CC2)n1 | 69.8% |
| c1cc2c(cc1CN1C[C@@H]3COC[C@@H](N4CCCC4)[C@@H]3C1)OCO2 | 39.4% |
| Cc1ccccc1OCCCC(=O)NCC1CN(C)CCO1 (stereo unspecified) | 22.265% |
| CCOc1ccccc1C(=O)NCc1nncn1C1CC1 | 11.4% |
| c1cc(CN2C[C@@H]3OCCN(CCN4CCCC4)[C@@H]3C2)co1 | 15.7% |
| Cc1nc(Nc2nnc(C)s2)cc(C2CCCN2C)n1 (stereo unspecified) | 21.6% |
| CCC1CCCN(C(=O)Cc2csc(-c3ncccn3)n2)C1 (stereo unspecified) | 14.7% |
| COCCSCC(=O)NCc1ccnc(N(C)C)c1 | 46.4% |
| CC(C)OCCOCc1cccc(NC(=O)NCc2ccncc2)c1 | -18.2% |
| CC(C)=CCC1(C(=O)O)CCCN(c2ccnc(N)n2)C1 (stereo unspecified) | 15% |
| CCSCCNc1cc(C)nc2c(C)c(C)nn12 | 39.9% |
| CC(C)N(CCCNC(=O)C1CCCN(C(N)=O)C1)S(C)(=O)=O (stereo unspecified) | 36.5% |
| Cn1ncc(C(=O)OCC2CCN(c3ccccc3)C2)c1C(F)F (stereo unspecified) | 9.96% |
| O=C(NCc1cccnc1)[C@@H]1C[C@H]2[C@H](CCN2c2ncccn2)O1 | 73% |

| SMILES | INHIBITION |
| --- | --- |
| O=C(NCCc1c[nH]cn1)c1n[nH]c2c1CCC2 | -11.1% |
| COc1cc2nc(C)n(CC(=O)NCC(C)C)c(=O)c2cc1OC | 21.5% |
| Cc1oc(C)c(C(=O)N2CCCN(c3nccs3)CC2)c1C | -21.7% |
| Cc1ccoc1C(=O)N1CC[C@H]2[C@@H]1CCC(=O)N2c1cccnc1 | -7.38% |
| Cc1cc2cc(C(=O)N3C[C@H](O)[C@]4(CCCO4)C3)ccc2o1 | 15.9% |
| Fc1ccc(OCCNC2CCN(Cc3ccccn3)CC2)c(F)c1 | 53.6% |
| CCN(Cc1cccs1)S(=O)(=O)N(C)C(C)C | 44.3% |
| COCC1(CNc2cc(C(C)C)nc(N)n2)CC1 | 41.2% |
| NC(=O)C1(c2cnccn2)CCCN1Cc1ccncc1 (stereo unspecified) | 72.3% |
| CCOc1nnc(CN2CCC(c3nc4ccccc4[nH]3)CC2)s1 | -35.9% |
| COc1ccccc1N1CCN(C(=O)c2ccoc2)CC1 | -17.4% |
| Cn1cncc1-c1nnc([C@H]2CCN(C3CCOCC3)C2)o1 | 4.61% |
| Cc1noc(C(C)SCc2ccccn2)n1 (stereo unspecified) | 14.3% |
| O=C(NCc1cc[nH]n1)N1CCCC(N2CCCC2)C1 (stereo unspecified) | 16.9% |
| CS(=O)(=O)NCCC(=O)NCc1cccnc1-n1cnc2ccccc21 | 41.2% |
| O=C(C1CCCC1)N1CC2(CCN(C3COC3)CC2)Cc2ccccc21 | 53.2% |
| N#CC1(C(=O)N2Cc3cc(-c4cc[nH]n4)ccc3C2c2cnco2)CC1 (stereo unspecified) | -18.3% |
| CC(NC(=O)CN1C=Nc2ccccc2S1(=O)=O)c1ccccc1 (stereo unspecified) | -18.5% |
| CC(=O)N1CCc2ncc(CNC(=O)C3CCC3)n2CC1 | 15.4% |
